Experimental findings from PubChem BioAssay AID2284133 (EPA ToxCast) are described below.

Calls of active or inactive are those of the source. How the source made its calls: active means hit-call score of the fitted dose curve at least 0.9, where 1 is the maximum; inactive means score below 0.9.

Sequence of human MARK1 CAMK Kinase, MARK1 (gene 4139) (Q9P0L2 whole entry, looked up): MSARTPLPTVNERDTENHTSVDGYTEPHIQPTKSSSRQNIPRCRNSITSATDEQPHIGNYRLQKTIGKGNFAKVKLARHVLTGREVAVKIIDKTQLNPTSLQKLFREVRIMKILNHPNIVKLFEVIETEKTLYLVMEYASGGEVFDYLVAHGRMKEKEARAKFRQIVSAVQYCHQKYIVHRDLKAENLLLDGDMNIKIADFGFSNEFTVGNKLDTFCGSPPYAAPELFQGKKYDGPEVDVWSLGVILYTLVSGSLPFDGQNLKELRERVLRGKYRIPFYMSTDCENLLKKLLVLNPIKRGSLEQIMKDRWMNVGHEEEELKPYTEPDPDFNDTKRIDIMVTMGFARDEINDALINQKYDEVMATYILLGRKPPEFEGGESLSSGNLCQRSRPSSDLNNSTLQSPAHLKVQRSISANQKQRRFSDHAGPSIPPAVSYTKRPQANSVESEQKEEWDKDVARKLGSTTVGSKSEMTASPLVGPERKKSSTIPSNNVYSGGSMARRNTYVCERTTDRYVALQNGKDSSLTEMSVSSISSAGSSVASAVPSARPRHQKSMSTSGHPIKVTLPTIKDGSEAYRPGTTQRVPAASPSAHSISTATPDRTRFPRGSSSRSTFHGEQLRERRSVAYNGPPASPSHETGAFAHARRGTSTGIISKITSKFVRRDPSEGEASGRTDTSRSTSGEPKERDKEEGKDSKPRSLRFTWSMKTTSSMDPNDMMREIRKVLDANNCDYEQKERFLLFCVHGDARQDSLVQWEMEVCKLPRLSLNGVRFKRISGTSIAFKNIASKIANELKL

This experiment concerns the target human MARK1 CAMK Kinase, MARK1 (gene 4139) (UniProt Q9P0L2). Put plainly: ERF_FR_ENZ_hMARK1: Eurofins (ERF) Enzymatic Radiometric [Km ATP] KinaseProfiler LeadHunter Assay for human MARK1 CAMK Kinase. The procedure: ERF_FR_ENZ_hMARK1 is a biochemical, single-readout assay that uses extracted gene-proteins in a cell-free assay. Measurements were taken 0.5 hour after chemical dosing in a 96-well plate. See MARK1 Human CAMK Kinase Enzymatic LANCE Assay [Km ATP], Cerep.ERF_FR_ENZ_hMARK1 is an assay component calculated from the ERF_FR_ENZ_hMARK1 assay. It is designed to measure enzyme activity using a type of enzyme reporter as detected by fluorescence intensity with LANCE technology.Data from the assay component ERF_FR_ENZ_hMARK1 was analyzed at the assay endpoint, ERF_FR_ENZ_hMARK1, in the positive analysis fitting direction relative to DMSO as the negative control and baseline of activity. Using a type of enzyme reporter, loss-of-signal activity can be used to understand changes in enzymatic activity as they relate to gene MARK1. To generalize the intended target to other relatable targets, this assay endpoint is annotated to the kinase intended target family, where the subfamily is serine/threonine kinase.
[…] is incubated with 50 mM Na-b-glycerophosphate pH 7.5, 0.1 mM EGTA, 30 uM […], 10 mM MgAcetate and [gamma-33P]-ATP (specific activity and concentration as required). The reaction is initiated by the […] addition of the Mg/ATP mix. After incubation for 40 minutes at room temperature, the reaction is stopped by the addition of phosphoric acid to a concentration of 0.5%. […]
For `O=C(/C=C/c1ccc(O)cc1)CC(=O)/C=C/c1ccc(O)cc1`, the call was inactive.
